Test results published in PubChem BioAssay (NCATS).
Records with an inconclusive call do not appear. A number with no mark means an inactive call. Active and inactive are the calls of the source. Unless noted, the call rests on the fitted dose curve; in most records, active means well fitted activation curve with a large enough effect in the main read-out, with a control signal flat (not every such curve was filed as active); inconclusive means small, poorly fitted or top-dose-only effect, or effect the other way, or a change in a side signal; inactive means flat fitted curve, though single readings scatter. Residues, ends and D or L forms follow the SMILES beside them. *: point of attachment. Cbz = O=C(OCc1ccccc1)*

molecular target: Mitogen-activated protein kinase 10 (Mus musculus) (UniProt Q61831); assay: JNK3 AlphaScreen Assay (AID 530; active means well fitted curve in either direction with a large enough effect, not every such curve was filed as active;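 further: kinase came from lysate of stimulated human HepG2 cells; signal reports phosphorylation of biotinylated GST-cJun 1-79 at Ser73 with 10 µM ATP; on the % scale 0 is the no-effect control and ±100 the full control effect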); settings: JNK3 lysate, c-Jun phosphorylation; series mostly up to 57.1 µM; activity change, negative = inhibition: at the top concentration
Summary of the method: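 HepG2 lysate (IL-1b/TNFa pre-activated) + biotin-GST-cJun 1-79 + anti-pSer73 cJun; cpd titration, 15 min RT; ATP 10 uM start; Tris pH 7.6, MgCl2, DTT, vanadate; beads in EDTA buffer; AlphaScreen.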

| Structure (SMILES) | activity change, negative = inhibition | outcome |
| --- | --- | --- |
| COc1ccccc1N1CCN(CCN(C(=O)c2ccc(F)cc2)c2ccccn2)CC1 | -7.85% |  |
| CCN(CC)CCCCCCCCOC(=O)c1cc(OC)c(OC)c(OC)c1 | 24.3% |  |
| NC(=Nc1ccccc1)NC(=O)c1nc(Cl)c(N)nc1N | 19.3% |  |
| O=C(OCCN1CCOCC1)C1(c2ccccc2)CCCCC1 | -25.8% |  |
| CC(C)[C@H](NC(=O)OCc1ccccc1)C(=O)N[C@H](C=O)Cc1ccccc1 (Cbz-Val-Phe-aldehyde) | 18.4% |  |
| O=C(O)C1=CCCNC1 | -3.89% |  |
| NCCNS(=O)(=O)c1cccc2c(Cl)cccc12 | 10.2% |  |
| O=c1[nH]c(=O)c2nc3ccccc3nc2[nH]1 | -3.36% |  |
| CC1CCN(CC[C@H]2CCCN2S(=O)(=O)c2cccc(O)c2)CC1 | -15.4% |  |
| CCc1ccc2c(-c3cccc(Cl)c3)nc(=O)n(CC)c2n1 | -19.9% |  |
| N[C@H](C(=O)O)[C@H](O)C(=O)O | -11.4% |  |
| Cc1nc(N=Nc2cc(S(=O)(=O)O)c3cc([N+](=O)[O-])cc(S(=O)(=O)O)c3c2)c(COP(=O)(O)O)c(C=O)c1O | 8.36% |  |
| NC1(C(=O)O)CC1 | 4.32% |  |
| OC1(c2ccc(Cl)cc2)CCN(Cc2c[nH]c3ccccc23)CC1 |  | inactive |
| C/C(=C\c1ccc(C(=O)O)cc1)c1ccc2c(c1)C(C)(C)CCC2(C)C |  | inactive |
| COc1cc(CNC(=O)CCCCCCC(C)C)ccc1O |  | inactive |
| CCCCCCCCCCC/C=C\C(C)(C)/C=C\CCCC(=O)O | 27.9% |  |
| N=C(N)SCCN |  | inactive |
| CCCn1c(=O)c(C)cn2nc(N)nc12 | -14.6% |  |
| CC(=O)NNC(=O)N1Cc2ccccc2Oc2ccc(Cl)cc21 |  | inactive |
| O=C(O)Cc1c[nH]c2ccc(O)cc12 | -14.8% |  |
| NC[C@@H]1O[C@H](c2ccccc2)Cc2c1ccc(O)c2O | -67.1% |  |
| CCCCCC[C@@H]([C@@H](C)O)n1cnc2c(N)ncnc21 | 8.9% |  |
| C[C@](Cc1ccc(O)c(O)c1)(NN)C(=O)O | 14.3% |  |
| C=C1C(=O)O[C@@H]2[C@H]3O[C@]3(C)CCC=C(C)CC[C@@H]12 |  | inactive |
| O=c1onc2cnc3ccccc3n12 |  | inactive |
| O=C(O)c1ccccc1Nc1cccc(OCc2ccc3ccccc3n2)c1 |  | inactive |
| COc1cc(CC(=O)O)ccc1O | 1.47% |  |

molecular target: 3',5'-cyclic-AMP phosphodiesterase 4B (Homo sapiens) (UniProt Q07343); assay: qHTS Assay for Inhibitors of PDE-IV (AID 607); settings: HEK293 ACTOne CNG channel cells, membrane potential fluorescence; series mostly up to 22.9 µM; activation (PDE inhibition): at the top concentration; further: potency means the concentration at half of the fitted maximal effect; on activation (PDE inhibition): % of control where 0% means no effect
Sequence (Q07343 whole entry, looked up): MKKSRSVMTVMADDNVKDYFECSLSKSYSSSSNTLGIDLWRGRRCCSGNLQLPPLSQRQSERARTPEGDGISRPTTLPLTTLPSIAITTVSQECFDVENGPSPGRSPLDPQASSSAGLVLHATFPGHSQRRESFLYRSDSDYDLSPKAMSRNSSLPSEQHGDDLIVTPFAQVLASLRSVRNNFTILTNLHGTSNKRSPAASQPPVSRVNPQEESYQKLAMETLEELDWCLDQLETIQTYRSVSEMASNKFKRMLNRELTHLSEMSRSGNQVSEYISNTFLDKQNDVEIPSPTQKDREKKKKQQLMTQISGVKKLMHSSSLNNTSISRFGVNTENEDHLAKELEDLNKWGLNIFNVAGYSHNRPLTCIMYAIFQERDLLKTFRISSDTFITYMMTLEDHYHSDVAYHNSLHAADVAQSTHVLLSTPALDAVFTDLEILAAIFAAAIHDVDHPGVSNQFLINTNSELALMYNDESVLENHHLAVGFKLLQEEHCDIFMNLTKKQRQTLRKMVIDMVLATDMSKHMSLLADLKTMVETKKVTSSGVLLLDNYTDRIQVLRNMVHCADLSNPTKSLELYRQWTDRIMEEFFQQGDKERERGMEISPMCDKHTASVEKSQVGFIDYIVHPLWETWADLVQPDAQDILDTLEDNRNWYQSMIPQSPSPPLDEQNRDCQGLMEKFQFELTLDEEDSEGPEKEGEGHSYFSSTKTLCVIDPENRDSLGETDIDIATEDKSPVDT
Summary of the method: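 ACTOne HEK293 cells carry a modified cAMP-gated CNG channel and express endogenous PDE4; plated 1000 cells/well, compounds up to 22.9 uM final. Membrane-potential dye fluorescence (ex 535/em 590) was read; parental cells received 10 uM forskolin + 100 uM RO 20-1724.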

| Structure (SMILES) | activation (PDE inhibition) | Potency |
| --- | --- | --- |
| COc1ccccc1N1CCN(CCN(C(=O)c2ccc(F)cc2)c2ccccn2)CC1 | 5.12% |  |
| O=C1Nc2ccc(I)cc2/C1=C/c1cc(Br)c(O)c(Br)c1 | -21.8% |  |
| CCN(CC)CCCCCCCCOC(=O)c1cc(OC)c(OC)c(OC)c1 | 15.6% |  |
| NC(=Nc1ccccc1)NC(=O)c1nc(Cl)c(N)nc1N | 22.9% |  |
| O=C(OCCN1CCOCC1)C1(c2ccccc2)CCCCC1 | 13.4% |  |
| CC(C)[C@H](NC(=O)OCc1ccccc1)C(=O)N[C@H](C=O)Cc1ccccc1 (Cbz-Val-Phe-aldehyde) | 0.904% |  |
| O=C(O)C1=CCCNC1 | 2.2% |  |
| NCCNS(=O)(=O)c1cccc2c(Cl)cccc12 | 12.4% |  |
| O=c1[nH]c(=O)c2nc3ccccc3nc2[nH]1 | 1.14% |  |
| CC1CCN(CC[C@H]2CCCN2S(=O)(=O)c2cccc(O)c2)CC1 | -29.9% |  |
| CCc1ccc2c(-c3cccc(Cl)c3)nc(=O)n(CC)c2n1 |  | 0.012 µM (active) |
| N[C@H](C(=O)O)[C@H](O)C(=O)O | -27.2% |  |
| Cc1nc(N=Nc2cc(S(=O)(=O)O)c3cc([N+](=O)[O-])cc(S(=O)(=O)O)c3c2)c(COP(=O)(O)O)c(C=O)c1O | -7.25% |  |
| NC1(C(=O)O)CC1 | 3.69% |  |
| OC1(c2ccc(Cl)cc2)CCN(Cc2c[nH]c3ccccc23)CC1 |  | inactive |
| C/C(=C\c1ccc(C(=O)O)cc1)c1ccc2c(c1)C(C)(C)CCC2(C)C | -16.8% |  |
| COc1cc(CNC(=O)CCCCCCC(C)C)ccc1O | 12.3% |  |

| Structure (SMILES) | activation (PDE inhibition) | Potency |
| --- | --- | --- |
| CCCCCCCCCCC/C=C\C(C)(C)/C=C\CCCC(=O)O | -13.6% |  |
| N=C(N)SCCN | 0.583% |  |
| O=C(O)C1=CC(=C(c2ccc(O)c(C(=O)O)c2)c2ccc(O)c(C(=O)O)c2)C=CC1=O | 9.41% |  |
| CCCn1c(=O)c(C)cn2nc(N)nc12 |  | 0.151 µM (active) |
| COc1ccc2c(c1)c(CC(=O)O)c(C)n2Cc1ccc(Cl)cc1 | -3.94% |  |
| CC(=O)NNC(=O)N1Cc2ccccc2Oc2ccc(Cl)cc21 | 0.556% |  |
| O=C(O)Cc1c[nH]c2ccc(O)cc12 | -12.1% |  |
| NC[C@@H]1O[C@H](c2ccccc2)Cc2c1ccc(O)c2O | -23.8% |  |
| CCCCCC[C@@H]([C@@H](C)O)n1cnc2c(N)ncnc21 | 7.89% |  |
| NC(=O)CNCCC(c1ccccc1)c1ccccc1 | 17.6% |  |
| C[C@](Cc1ccc(O)c(O)c1)(NN)C(=O)O | 8.56% |  |
| C=C1C(=O)O[C@@H]2[C@H]3O[C@]3(C)CCC=C(C)CC[C@@H]12 |  | inactive |
| O=c1onc2cnc3ccccc3n12 |  | inactive |
| O=C(O)c1ccccc1Nc1cccc(OCc2ccc3ccccc3n2)c1 | -3.99% |  |
| COc1cc(/C=C(\C#N)C(=O)c2ccc(O)c(O)c2)cc(I)c1O | 6.59% |  |
| COc1cc(CC(=O)O)ccc1O | -12.4% |  |
